From PubChem BioAssay
Compounds with a hit are over-represented: about 9.4% of the library has one in this group of screens.
SARS PLP yeast – blocks SARS-CoV papain-like protease in a yeast assay. S. cerevisiae expressing SARS-CoV PLpro, growth rescue. Potency, µM (doses to about 32.9 µM), for inactives: at the top dose activity, positive = growth rescue, usual class: activators. actives 0.19% (n = 330,000). AID 485353; calls by dose curve; also: 0% is about no effect; nearly all actives have a fitted effect of over 55% in size
AMA1-RON2 inh – inhibitors of Plasmodium falciparum AMA1-RON2 interaction. AlphaScreen AMA1-biotinylated RON2 peptide binding. Potency, µM (highest dose often 58.2 µM), without a hit: at the highest dose activity change, negative = inhibition, hits mostly inhibitors. actives 0.2% (n = 360,000);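 also: 0% = vehicle wells and -100% = peptide control; nearly all actives have a fitted effect of over 45% in size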
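AMA1 (3D7) with his tag at 25 nM final met compounds first, then biotinylated RON2 peptide at 25 nM; detection used donor plus acceptor beads, 10 µg/mL apiece, read by AlphaScreen after 30 min at room temperature.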
Pf growth 48h – inhibits P. falciparum growth in the first generation, 48 h; P. falciparum luciferase growth in erythrocytes, 48 h; Potency, µM (doses to about 28.7 µM), for the others: at the top dose activity change, negative = inhibition, most hits filed as inhibitors; actives 5.9% (n = 310,000); AID 504832; also: % is scaled to controls: 0 for no effect and ±100 for the full control effect
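Compounds are pin-transferred into medium, infected erythrocytes (2% hematocrit, 0.1% parasitemia final) are added, and plates sit one parasite generation at 37 C in 5% CO2. Detection reagent is then added and luminescence measured.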
Pf growth 96h – P. falciparum growth inhibition at 96 hours | AID 504834 | actives 6.9% (n = 320,000) | Potency, µM (top dose mostly 28.7 µM), for the others: top-dose activity change, negative = inhibition, most hits filed as inhibitors | P. falciparum luciferase reporter growth, 96 h; also: % is scaled to controls: 0 for no effect and ±100 for the full control effect
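Parasite growth measured via integrated firefly luciferase reporter in P. falciparum. Infected erythrocytes at 2% hematocrit, 0.05% parasitemia final were treated 96 hours at 37 C under 5% CO2, and luminescence was read.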
The depositor's hits bear a star; ? = inconclusive; . = no result shown; ! = not confirmed by another sample; [ ] = remark or other dose. Unless noted, calls follow the shape of the dose curve; as a rule, active = well fitted curve in the direction sought with a large enough effect; inconclusive = small, poorly fitted or top-dose-only effect, or another doubt; inactive = no such curve, though single readings can be large; an effect the other way counts as inactive or inconclusive. Potency is read from the fitted curve at half-maximal effect.

SMILES | SARS PLP yeast | AMA1-RON2 inh | Pf growth 48h | Pf growth 96h
CCc1ccc(CN(Cc2cccnc2)C(=O)/C=C/c2ccc(OC)cc2)cc1 | -30% | -7% | 8.3µM* | ?
Cc1ccc2c(c1)c1c3n2CCN(C(=O)Cn2c(-c4ccccc4)noc2=O)C3CCC1 (configuration not stated) | 0% | -18% | 0.19µM* | 9.3µM*
COc1ccccc1CC(NC(C)=O)C(=O)NC1CCN(C(=O)c2ccc([N+](=O)[O-])cc2)CC1 (configuration not stated) | 1% | -6% | 0% | 6.6µM*
Cc1cc(/C=N/N2CCN(C)CC2)c(C)n1-c1ccccc1F | 0% | -3% | ? | -23%
COc1cccc(N2CCN(C(=O)c3cc4c(OC)c(OC)c(OC)cc4[nH]3)CC2)c1 | -1% | -1% | . | 7.4µM*
Cc1ccc(-n2c(SCC(=O)N3CC(=O)Nc4ccccc43)nc3ccccc3c2=O)cc1C | 28% | -5% | 10µM* | 8.3µM*
O=C(Cc1ccccc1Cl)Nc1cc(S(=O)(=O)N2CCOCC2)ccc1N1CCOCC1 | 8% | -7%[11.6 µM] | ? | 10µM*
Cc1ccccc1NC(=O)c1cccc(N2C(=O)C3C4CCC(C4)C3C2=O)c1 (configuration not stated) | 1% | 7% | -13% | .
Cc1ccc(C(c2nnnn2C2CCCCC2)N2CCc3ccccc32)cc1 (configuration not stated) | -39% | -1%[11.6 µM] | 12µM* | ?
Fc1cccc(/C=N/Nc2nncc3ccccc23)c1 | -7% | -4% | . | 261%
CCN(CC)C(=O)C1c2ccccc2Oc2ccccc21 | -1% | 36% | 28% | 5.2µM*
COc1ccc(C(=O)N2CCC(NC(=O)C(Cc3ccccc3OC)NC(C)=O)CC2)cc1 (configuration not stated) | -4% | -2% | -18% | 19%
COc1ccccc1C(=O)NC(CCSC)C(=O)NCC(c1ccccc1OC)N1CCCC1 (configuration not stated) | -2% | -5% | ? | -29%
COc1cccc(N2CC(C(=O)NC3CCCCC3)CC2=O)c1 (configuration not stated) | -7% | 11% | 8% | .
CCc1ccc(S(=O)(=O)ON2C(=O)c3ccccc3C2=O)cc1 | 0% | 0% | 11% | 357%
CC1CCN(CC(=O)Nc2ccccc2C#N)CC1 | 3% | -3% | 17% | .
O=[N+]([O-])c1cc(Br)c(Nc2ccccc2)c([N+](=O)[O-])c1 | -13% | 25µM* | 0.52µM* | 10%
CCSC1=C(C#N)C2(CCCCC2)C(C#N)C(=O)N1 (configuration not stated) | 9% | 2% | 12% | 0%
CCCCN(CC)CCCNC(=O)c1cn(C)c2ccc(S(=O)(=O)N(C)C3CCCCC3)cc2c1=O | -4% | -1% | ? | 15µM*
O=C(CP(=O)(c1ccccc1)c1ccccc1)Nc1cccc(CP(=O)(c2ccccc2)c2ccccc2)c1 | 1% | -5% | ? | 7.4µM*
O=C(Nc1ccc(-c2cnco2)cc1)c1ccc(Cl)cc1 | -1% | -1% | 32% | 17%
COc1cccc(C(=O)NCCS(=O)(=O)NCc2ccc3c(c2)OCO3)c1 | -3% | 2% | 8% | 23%
COc1cc(/C=N\n2cnnc2)ccc1OCC(=O)Nc1ccc(C)cc1 | -6% | -1% | 0% | 21%
Cc1ccc(C(=O)Cn2nnc3ccccc32)cc1 | 1% | 4% | 137% | 12µM*
CCN(CC)C(=O)CC(c1ccc2c(c1)OCO2)c1c(OC)cc(OC)c2ccc(=O)oc12 (configuration not stated) | -1% | -7% | 8.3µM* | 10µM*
SMILES | SARS PLP yeast | AMA1-RON2 inh | Pf growth 48h | Pf growth 96h
O=C(c1cc(-c2ccccc2Cl)nc2ccccc12)N1CCOCC1 | -4% | 3% | -7% | 0.37µM*
Cc1cccc(NC(=O)COC(=O)c2ccc3nc(C)c(C)nc3c2)c1 | . | -11% | . | .
O=C(Cn1ncc2ccccc21)N1CCc2ccccc21 | 7% | -1% | 7% | 4.7µM*
C[C@H](CO)N1C[C@H](C)[C@@H](CN(C)C(=O)Nc2ccccc2)Oc2ccc(NS(=O)(=O)c3ccccc3)cc2C1=O | 1% | 8% | . | .
O=C(NC(=S)NCCCN1CCOCC1)c1ccco1 | 1% | 8% | 33% | 44%
O=c1oc2ccccc2c2c1ncn2-c1ccccc1 | 3% | 1% | 15% | 43%
c1ccc2c(C3=NNC(=NC4CC4)SC3)c[nH]c2c1 | -10% | -8%[11.6 µM] | -98% | -88%
Cc1nc(N2CCN(C)CC2)c2sc(=S)n(-c3ccccc3)c2n1 | -13% | -1% | 2% | -28%
CC(C)(C)NC(=S)N/N=C/c1cc(Br)c(O)c(Br)c1 | 0% | 70% | ? | 7.4µM*
COc1ccc(N2CCN(C(=O)CSc3nnc(-c4ccc5[nH]c(C)c(C)c5c4)o3)CC2)cc1 | 11% | -2% | ? | 3.3µM*
O=C(CN1CCOCC1)Nc1ccccc1C(=O)O | 3% | -3% | . | -3%
O=[N+]([O-])c1ccc(/C=N/Nc2ccccn2)cc1 | -4% | 8% | 63% | ?
CN1C2CCC1/C(=C\c1ccc(F)cc1)C(=O)/C2=C/c1ccc(F)cc1 | -15% | -18% | 0.83µM* | -3%
O=C(Nc1ccccc1)c1cccnc1N1CCOCC1 | 10% | -13% | 13% | -2%
CCOC(=O)[C@@H]1[C@H]2COc3cc(OC)ccc3[C@@H]2N2C(=O)N(c3ccc(C)cc3)C(=O)[C@]12C | . | 16% | . | .
COc1ccc(C(CNC(=O)c2cccc(S(=O)(=O)Nc3ccccc3OC)c2)N2CCOCC2)cc1 (configuration not stated) | 0% | -3% | ? | ?
COc1ccc(OCCNc2cc(N3CCOCC3)ccc2[N+](=O)[O-])cc1 | -8% | -16% | -15% | ?
COCC(C)n1c(C)cc(C(=O)COc2ccc(N(C)S(=O)(=O)c3ccc(NC(C)=O)cc3)cc2)c1C (configuration not stated) | -2% | 0% | 4.7µM* | 1.3µM*
O=C(NCC(c1ccco1)N1CCCC1)c1ccc(Cl)cc1 (configuration not stated) | -7% | 34% | . | 0.93µM*
Cc1ccc2nc(-c3ccncc3)cc(C(=O)NCCc3ccc(F)cc3)c2c1 | 0% | 11% | -10% | ?
Cn1c(=O)c2c(nc(CN3CCN(C(=O)c4ccco4)CC3)n2CCc2ccccc2)n(C)c1=O | -9% | -30% | ? | 6%
CC1=C(/C=C/C(C)=C\C=C\C(C)=C\C=C\C=C(C)\C=C\C=C(C)\C=C\C2=C(C)C[C@@H](O)CC2(C)C)C(C)(C)C[C@H](O)C1 | . | . | 15µM* | 7.6µM*
COc1cccc(N/C(SC)=C(/C#N)C(=O)NCc2cccs2)c1 | -3% | -12% | 9% | 16%
COc1cc(N2C(=O)NC3CC2(C)Oc2ccccc23)cc(OC)c1OC (configuration not stated) | 2% | 10% | 30% | 1%
Cc1ccc(Cl)cc1N1CCN(C(=O)c2cc3c(=O)[nH]c4ccccc4c3n2C)CC1 | 7% | 6% | ? | 9.3µM*
O=C(CCCNS(=O)(=O)c1cccc2nsnc12)NCc1ccccc1 | 7% | 16% | 5% | 9.3µM*
COCCNC(=S)N1CCN(c2nc(-c3ccccc3)cs2)CC1 | 2% | -20% | 3% | 12µM*
CS(=O)(=O)N1CCCCC1c1cc(C(=O)Nc2cccc3c2CCCC3)no1 (configuration not stated) | . | 8% | . | .
